# Data published in ChEMBL document CHEMBL1157539, “Thousands of chemical starting points for antimalarial lead identification” (Nature, 2010).
# Columns and labels:
# Format in all cases: functional
# [1] = system: Plasmodium falciparum; experiment: GSK_TCMDC: Inhibition of Plasmodium falciparum 3D7 in whole red blood cells, using parasite LDH activity as an index of growth. Test compounds present at 2uM
# [2] = system: Plasmodium falciparum; experiment: GSK_TCMDC: Inhibition of Plasmodium falciparum Dd2 in whole red blood cells, using parasite LDH activity as an index of growth. Test compounds present at 2uM
# [3] = system: HepG2; experiment: GSK_TCMDC: Percent inhibition of human HepG2 cell line. Test compounds present at 10uM.
SMILES,Inhibition [1] [%],Inhibition [2] [%],Inhibition [3] [%]
CCOc1ccc(NC(=O)c2ccc(NCCCN3CC(C)CC(C)C3)c([N+](=O)[O-])c2)cc1 (centres undefined),100,60,3
NC1=NC(Cc2ccccc2)(c2ccncc2)C(=O)N1CCCc1ccccc1 (centres undefined),86,1,1
O=C(Nc1ccc(Cn2ncc(N3CCCNCC3)c(Cl)c2=O)cc1)Nc1cccc(Oc2ccccc2)c1.O=C(O)C(F)(F)F,81,41,8
COC(=O)c1ccccc1COc1ccc(CC2(NC(=O)[C@H](Nc3ccc(C#N)c4ccccc34)C(C)(C)C)CCCC2)cc1,95,82,1
O=C(Nc1ccccc1)Nc1ccc(-c2cccc(-c3nc4cc(C(F)(F)F)ccc4[nH]3)c2)cc1,100,73,59
COc1ccccc1Nc1nc(C)cc(NCc2ccc(-n3ccnc3)cc2)n1,90,10,5
CSCCCN1CCC(O)(c2ccc3oc(C(=O)Nc4ccc5sc(C)nc5c4)cc3c2)CC1,100,69,10
CCOc1ccc2c(c1)N(C(=O)C=Cc1ccccc1)C(C)(C)c1ssc(=S)c1-2,83,77,3
Cc1ccc(C2CC(c3cccs3)=NN2C(=O)c2ccc(Br)o2)cc1 (centres undefined),99,69,11
CC(C)(CN)c1cc(-c2ccc(Cl)c(O)c2)c(-c2ccncc2)o1.Cl,92,97,44
Cn1nccc1C(=O)NCCNCc1ccc(-c2cccc(-c3nc4cc(C(F)(F)F)ccc4[nH]3)c2)cc1.O=C(O)C(F)(F)F,100,99,51
COCCCN=C(S)NN=C(C)c1ccccn1,100,99,55
O=C(N[C@@H](Cc1ccccc1)[C@H](O)CNC1CCOCC1)c1cc(C2CCCC2)cc(N2CCCCS2(=O)=O)c1.O=CO,100,98,3
COc1ccc(-c2ccc3c(-c4ccc(F)cc4)cnc(N)c3c2)cn1,99,86,4
O=C(Nc1ccc(Cl)cc1)Nc1ccc(Cn2ncc(N3CCCNCC3)c(Cl)c2=O)cc1.O=C(O)C(F)(F)F,85,11,49
Cc1noc(C)c1-c1cccc(CNCc2ccc(-c3cccc(-c4nc5ccccc5[nH]4)c3)cc2)c1.O=C(O)C(F)(F)F,100,57,50
Cc1ccn2cc(-c3ccc(NC(=O)c4ccc(Br)o4)cc3)nc2c1,98,41,100
CC(C)(C)C1CCC(C(=O)c2ccc3ccccc3c2O)CC1 (centres undefined),83,63,0
COc1ccc2nccc(N3CCC(NCCNCc4cc5c(cn4)OCCO5)C3)c2n1.Cl (centres undefined),99,3,8
Cc1nc(C(=O)N2CCCC[C@H]2CNC(=O)c2ccc(-c3ccc(N4CCCC4=O)cc3C)cc2)c(-c2ccc(F)cc2)s1,98,94,6
O=C(Nc1ccc2c(c1)CN(Cc1ccc(N3CCCC3)o1)CCC2)c1ccoc1.O=CO,89,76,4
COc1ccccc1C1CN(CCNC(=O)c2nc(C)c[nH]2)Cc2ccccc2O1 (centres undefined),90,86,4
O=C(Nc1cccc(-c2cccc(-c3nc4cc(C(F)(F)F)ccc4[nH]3)c2)c1)c1csnn1,99,37,45
O=C(Nc1cccc(-c2nc3ccccc3[nH]2)c1)c1cccc(NC(=O)c2ccco2)c1,91,45,9
O=C(c1ccc([N+](=O)[O-])o1)N1CCC(Cc2ccc(C(F)(F)F)cc2)CC1,100,99,38
CN1CCN(c2cc(NC(=O)Nc3ccc(-c4ccncc4)c(Cl)c3)ccc2Br)CC1,100,99,23
CC(C)(C(=O)Nc1ccc(N2CCC3(CCCN(CC4CC4)C3)CC2)c(Cl)c1)c1cccc(C(F)(F)F)c1,92,0,27
Br.CN(C)CCCOc1ccc(-c2csc(NC(=N)NCc3ccccc3)n2)cc1,100,97,57
